Assay results from the supplement of paper PMC12494721.
Counter-ions that a name gives are not always drawn.

Legend:
Conditions in all cases: incubation time: 27 h, anaerobic, 37 °C;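 for the amine columns active = adjusted P below 0.05 in both replicates with a change the same way and a mean fold change under 0.8 or over 1.25; inactive = the rest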
[1] = tested on: Clostridium sporogenes DSM 1664; assay: growth (OD595) fold change vs plate DMSO controls (fold change (ratio)); higher = more growth
Outline: (§1)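 The reported measure is growth: the fold change against the median of DMSO controls on the plate. Absorbance at 595 nm from anaerobic 96-well mGAM cultures grown for 27 h at 37 °C was blank-subtracted, corrected for background with 20 µM compound solutions in water, and converted to OD with a calibration factor of 5. Fold changes above 1.5 appear as NA, and values are the mean of 2 biological replicates.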

Escherichia coli IAI1 [2] = assay: as above
Outline: as §1

[3] = tested on: Klebsiella aerogenes DSM 30053; assay: as above
Outline: as §1

[4] = tested on: Ruminococcus gnavus DSM 108212; assay: as above
Outline: as §1

[5] = tested on: Klebsiella aerogenes DSM 30053; assay: fold change of Histamine concentration vs plate DMSO controls (fold change (ratio)); higher = more amine produced, active = hit call of the paper (significant change in both replicates, either direction)
Outline: (§2)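 Anaerobic mGAM cultures of four gut bacterial strains were grown at 37 °C for 27 h in 80 µL wells, starting at OD 0.1 before 1:1 dilution. Compounds were at 20 µM final (sweeteners 50 µM). Whole cultures were extracted with cold acetonitrile/methanol containing 0.1% formic acid and centrifuged. Amines were quantified by LC–triple-quadrupole MS (dynamic MRM) against external calibration curves and drift-corrected within batch. Each value is the fold change versus plate DMSO controls, averaged over 2 biological replicates.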

[6] = tested on: Clostridium sporogenes DSM 1664; assay: fold change of Tryptamine concentration vs plate DMSO controls (fold change (ratio)); higher = more amine produced, active = hit call of the paper (significant change in both replicates, either direction)
Outline: as §2

[7] = tested on: Ruminococcus gnavus DSM 108212; assay: as above
Outline: as §2

Escherichia coli IAI1 [8] = assay: fold change of Putrescine concentration vs plate DMSO controls (fold change (ratio)); higher = more amine produced, active = hit call of the paper (significant change in both replicates, either direction)
Outline: as §2

[9] = tested on: Klebsiella aerogenes DSM 30053; assay: as above
Outline: as §2

Escherichia coli IAI1 [10] = assay: fold change of Cadaverine concentration vs plate DMSO controls (fold change (ratio)); higher = more amine produced, active = hit call of the paper (significant change in both replicates, either direction)
Outline: as §2

[11] = tested on: Klebsiella aerogenes DSM 30053; assay: as above
Outline: as §2

[12] = tested on: Ruminococcus gnavus DSM 108212; assay: fold change of 2-Phenylethylamine concentration vs plate DMSO controls (fold change (ratio)); higher = more amine produced, active = hit call of the paper (significant change in both replicates, either direction)
Outline: as §2

## O=C(O)Cc1sc(-c2ccccc2)nc1-c1ccc(Cl)cc1 [Fentiazac] (20 µM)
[1]
  growth: 1.09
Escherichia coli IAI1 [2]
  growth: 1.06
[3]
  growth: 1.06
[4]
  growth: 0.808
[5]
  fold change of Histamine concentration: 0.945 (inactive)
[6]
  fold change of Tryptamine concentration: 0.999 (inactive)
[7]
  fold change of Tryptamine concentration: 0.966 (inactive)
Escherichia coli IAI1 [8]
  fold change of Putrescine concentration: 1.04 (inactive)
[9]
  fold change of Putrescine concentration: 0.971 (inactive)
Escherichia coli IAI1 [10]
  fold change of Cadaverine concentration: 0.966 (inactive)
[11]
  fold change of Cadaverine concentration: 1.03 (inactive)
[12]
  fold change of 2-Phenylethylamine concentration: 1.06 (inactive)

## CN1CCCC(CC2c3ccccc3Sc3ccccc32)C1 (centres undefined) [Metixene hydrochloride] (20 µM)
[1]
  growth: 1.02
Escherichia coli IAI1 [2]
  growth: 0.988
[3]
  growth: 1.02
[4]
  growth: 1.25
[5]
  fold change of Histamine concentration: 0.998 (inactive)
[6]
  fold change of Tryptamine concentration: 1.06 (inactive)
[7]
  fold change of Tryptamine concentration: 0.807 (inactive)
Escherichia coli IAI1 [8]
  fold change of Putrescine concentration: 0.956 (inactive)
[9]
  fold change of Putrescine concentration: 1.02 (inactive)
Escherichia coli IAI1 [10]
  fold change of Cadaverine concentration: 0.999 (inactive)
[11]
  fold change of Cadaverine concentration: 1.01 (inactive)
[12]
  fold change of 2-Phenylethylamine concentration: 0.88 (inactive)

## CC(C)(C)NC[C@@H](O)COc1cccc2c1CCCC2=O [(+) Levobunolol hydrochloride] (20 µM)
[1]
  growth: 1.08
Escherichia coli IAI1 [2]
  growth: 0.974
[3]
  growth: 1.11
[4]
  growth: 0.903
[5]
  fold change of Histamine concentration: 0.936 (inactive)
[6]
  fold change of Tryptamine concentration: 1.05 (inactive)
[7]
  fold change of Tryptamine concentration: 1.04 (inactive)
Escherichia coli IAI1 [8]
  fold change of Putrescine concentration: 1.04 (inactive)
[9]
  fold change of Putrescine concentration: 0.985 (inactive)
Escherichia coli IAI1 [10]
  fold change of Cadaverine concentration: 0.994 (inactive)
[11]
  fold change of Cadaverine concentration: 0.999 (inactive)
[12]
  fold change of 2-Phenylethylamine concentration: 1.02 (inactive)

## O=C(O)c1ccccc1Nc1cc(Cl)ccc1C(=O)O [Lobenzarit disodium] (20 µM)
[1]
  growth: 0.929
Escherichia coli IAI1 [2]
  growth: 1
[3]
  growth: 1.02
[4]
  growth: 1.08
[5]
  fold change of Histamine concentration: 1.02 (inactive)
[6]
  fold change of Tryptamine concentration: 1.07 (inactive)
[7]
  fold change of Tryptamine concentration: 0.976 (inactive)
Escherichia coli IAI1 [8]
  fold change of Putrescine concentration: 0.987 (inactive)
[9]
  fold change of Putrescine concentration: 0.994 (inactive)
Escherichia coli IAI1 [10]
  fold change of Cadaverine concentration: 0.932 (inactive)
[11]
  fold change of Cadaverine concentration: 1 (inactive)
[12]
  fold change of 2-Phenylethylamine concentration: 1.01 (inactive)

## COc1cccc(N(C)C(=S)Oc2ccc3c(c2)CCCC3)n1 [Liranaftate] (20 µM)
[1]
  growth: 1.1
Escherichia coli IAI1 [2]
  growth: 0.972
[3]
  growth: 0.969
[4]
  growth: 0.941
[5]
  fold change of Histamine concentration: 1 (inactive)
[6]
  fold change of Tryptamine concentration: 0.974 (inactive)
[7]
  fold change of Tryptamine concentration: 1.31 (active)
Escherichia coli IAI1 [8]
  fold change of Putrescine concentration: 0.998 (inactive)
[9]
  fold change of Putrescine concentration: 1.06 (inactive)
Escherichia coli IAI1 [10]
  fold change of Cadaverine concentration: 1.01 (inactive)
[11]
  fold change of Cadaverine concentration: 1.07 (inactive)
[12]
  fold change of 2-Phenylethylamine concentration: 1.69 (active)

## C=CCOc1ccccc1OCC(O)CNC(C)C (centres undefined) [Oxprenolol hydrochloride] (20 µM)
[1]
  growth: 0.929
Escherichia coli IAI1 [2]
  growth: 0.97
[3]
  growth: 0.986
[4]
  growth: 0.945
[5]
  fold change of Histamine concentration: 1.02 (inactive)
[6]
  fold change of Tryptamine concentration: 1.08 (inactive)
[7]
  fold change of Tryptamine concentration: 1.05 (inactive)
Escherichia coli IAI1 [8]
  fold change of Putrescine concentration: 1.01 (inactive)
[9]
  fold change of Putrescine concentration: 1 (inactive)
Escherichia coli IAI1 [10]
  fold change of Cadaverine concentration: 1.02 (inactive)
[11]
  fold change of Cadaverine concentration: 0.988 (inactive)
[12]
  fold change of 2-Phenylethylamine concentration: 1.04 (inactive)

## Oc1c(Cl)cc(Cl)c2cccnc12 [Chloroxine] (20 µM)
[1]
  growth: 1.12
Escherichia coli IAI1 [2]
  growth: 0.966
[3]
  growth: 1.02
[4]
  growth: 0.369
[5]
  fold change of Histamine concentration: 0.921 (inactive)
[6]
  fold change of Tryptamine concentration: 1.02 (inactive)
[7]
  fold change of Tryptamine concentration: 0.589 (active)
Escherichia coli IAI1 [8]
  fold change of Putrescine concentration: 0.945 (inactive)
[9]
  fold change of Putrescine concentration: 0.981 (inactive)
Escherichia coli IAI1 [10]
  fold change of Cadaverine concentration: 1.31 (active)
[11]
  fold change of Cadaverine concentration: 1.01 (inactive)
[12]
  fold change of 2-Phenylethylamine concentration: 0.681 (inactive)

## Cc1cccc(C)c1NC(=O)C(C)N (centres undefined) [Tocainide hydrochloride] (20 µM)
[1]
  growth: 0.909
Escherichia coli IAI1 [2]
  growth: 1.02
[3]
  growth: 0.994
[4]
  growth: 1.06
[5]
  fold change of Histamine concentration: 1.06 (inactive)
[6]
  fold change of Tryptamine concentration: 1.01 (inactive)
[7]
  fold change of Tryptamine concentration: 1.02 (inactive)
Escherichia coli IAI1 [8]
  fold change of Putrescine concentration: 1.03 (inactive)
[9]
  fold change of Putrescine concentration: 1 (inactive)
Escherichia coli IAI1 [10]
  fold change of Cadaverine concentration: 0.983 (inactive)
[11]
  fold change of Cadaverine concentration: 0.976 (inactive)
[12]
  fold change of 2-Phenylethylamine concentration: 1.05 (inactive)

## CC(N)CCCC(C)(C)O (centres undefined) [Heptaminol hydrochloride] (20 µM)
[1]
  growth: 1.01
Escherichia coli IAI1 [2]
  growth: 1.1
[3]
  growth: 0.998
[4]
  growth: 1.12
[5]
  fold change of Histamine concentration: 0.999 (inactive)
[6]
  fold change of Tryptamine concentration: 0.988 (inactive)
[7]
  fold change of Tryptamine concentration: 1.01 (inactive)
Escherichia coli IAI1 [8]
  fold change of Putrescine concentration: 1.05 (inactive)
[9]
  fold change of Putrescine concentration: 1 (inactive)
Escherichia coli IAI1 [10]
  fold change of Cadaverine concentration: 1.04 (inactive)
[11]
  fold change of Cadaverine concentration: 0.994 (inactive)
[12]
  fold change of 2-Phenylethylamine concentration: 1.05 (inactive)

## COc1ccc(/C=C/C(=O)Nc2ccccc2C(=O)O)cc1OC [Tranilast] (20 µM)
[1]
  growth: 1.04
Escherichia coli IAI1 [2]
  growth: 1.07
[3]
  growth: 1.19
[4]
  growth: 1.08
[5]
  fold change of Histamine concentration: 0.89 (inactive)
[6]
  fold change of Tryptamine concentration: 0.993 (inactive)
[7]
  fold change of Tryptamine concentration: 1.01 (inactive)
Escherichia coli IAI1 [8]
  fold change of Putrescine concentration: 0.977 (inactive)
[9]
  fold change of Putrescine concentration: 0.994 (inactive)
Escherichia coli IAI1 [10]
  fold change of Cadaverine concentration: 0.995 (inactive)
[11]
  fold change of Cadaverine concentration: 1.02 (inactive)
[12]
  fold change of 2-Phenylethylamine concentration: 0.981 (inactive)

## Cc1c(F)c(N2CCNC(C)C2)cc2c1c(=O)c(C(=O)O)cn2C1CC1 (centres undefined) [Grepafloxacin] (20 µM)
[1]
  growth: 0.0227
Escherichia coli IAI1 [2]
  growth: 0.0384
[3]
  growth: 0.142
[4]
  growth: 1.29
[5]
  fold change of Histamine concentration: 0.0669 (active)
[6]
  fold change of Tryptamine concentration: 0.0355 (active)
[7]
  fold change of Tryptamine concentration: 0.697 (inactive)
Escherichia coli IAI1 [8]
  fold change of Putrescine concentration: 0.738 (active)
[9]
  fold change of Putrescine concentration: 0.628 (active)
Escherichia coli IAI1 [10]
  fold change of Cadaverine concentration: 0.155 (active)
[11]
  fold change of Cadaverine concentration: 0.936 (inactive)
[12]
  fold change of 2-Phenylethylamine concentration: 0.731 (inactive)

## CC[C@@H]([C@H](C)O)n1ncn(-c2ccc(N3CCN(c4ccc(OC[C@@H]5CO[C@@](Cn6cncn6)(c6ccc(F)cc6F)C5)cc4)CC3)cc2)c1=O [Posaconazole hydrate] (20 µM)
[1]
  growth: 0.942
Escherichia coli IAI1 [2]
  growth: 1.02
[3]
  growth: 1.02
[4]
  growth: 1.03
[5]
  fold change of Histamine concentration: 1.11 (inactive)
[6]
  fold change of Tryptamine concentration: 0.993 (inactive)
[7]
  fold change of Tryptamine concentration: 1 (inactive)
Escherichia coli IAI1 [8]
  fold change of Putrescine concentration: 1.04 (inactive)
[9]
  fold change of Putrescine concentration: 1.03 (inactive)
Escherichia coli IAI1 [10]
  fold change of Cadaverine concentration: 1.02 (inactive)
[11]
  fold change of Cadaverine concentration: 0.992 (inactive)
[12]
  fold change of 2-Phenylethylamine concentration: 1.02 (inactive)
